Experimental data as given in PubChem BioAssay (NCATS).
Records with an inconclusive call do not appear. Entries that show only a call come without a potency. Activity calls are given as the source filed them. Unless noted, the call rests on the fitted dose curve; in most records, active means well fitted curve in the direction sought with a large enough effect; inconclusive means small, poorly fitted or top-dose-only effect, or another doubt; inactive means no such curve, though single readings can be large; an effect the other way counts as inactive or inconclusive.

Assays:
[1] = molecular target: Cytochrome P450 1A2 (Homo sapiens) (UniProt P05177); test: p450-cyp1a2 (AID 410; calls by dose curve; further: potency means the concentration at half of the fitted maximal effect)
Method in brief: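 Luminescent demethylation readout: Luciferin-ME (100uM, equal to Km) turned over by 20nM CYP1A2 for 60 min at room temperature after NADPH regeneration addition, following 10 min compound preincubation. Normalization used 57 uM furafylline as full inhibition.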

[2] = molecular target: Mitogen-activated protein kinase 10 (Mus musculus) (UniProt Q61831); test: JNK3 AlphaScreen Assay (AID 530; active means well fitted curve in either direction with a large enough effect, not every such curve was filed as active;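 further: kinase came from lysate of stimulated human HepG2 cells; signal reports phosphorylation of biotinylated GST-cJun 1-79 at Ser73 with 10 µM ATP; series mostly up to about 57 µM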)
Method in brief: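 Activity was read by AlphaScreen after JNK3-containing HepG2 lysate (cytokine pre-activated) phosphorylated biotinylated GST-cJun with 10 uM ATP at room temperature. Phospho-Ser73 cJun antibody with Protein-A acceptor beads provided detection.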

[3] = molecular target: 3',5'-cyclic-AMP phosphodiesterase 4B (Homo sapiens) (UniProt Q07343); test: qHTS Assay for Inhibitors of PDE-IV (AID 607; active means well fitted activation curve with a large enough effect in the main read-out, with a control signal flat, not every such curve was filed as active; further: potency means the concentration at half of the fitted maximal effect)
Method in brief: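 Live HEK293 cells with a modified cyclic nucleotide-gated (CNG) channel report intracellular cAMP via membrane-potential dye fluorescence (ex 535/em 590 nm). Endogenous PDE-IV was targeted. Compounds were tested at up to 22.9 uM final; RO 20-1724 100 uM served as control.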

[4] = molecular target: Cytochrome P450 3A4 (Homo sapiens) (UniProt P08684); test: qHTS Assay for Inhibitors and Substrates of Cytochrome P450 3A4 (AID 884); further: potency means the concentration at half of the fitted maximal effect; nearly all actives have a fitted effect of over 50% in size
Method in brief: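 Luminescent readout of luciferin produced by CYP3A4 (20 nM) dealkylation of Luciferin-PPXE, 25 uM (its KM). NADPH-driven reaction ran 60 min at RT after 10 min compound preincubation; data scaled to 57 uM ketoconazole as 100% inhibition.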

[5] = molecular target: Cytochrome P450 3A4 (Homo sapiens) (UniProt P08684); test: qHTS Assay for Activators of Cytochrome P450 3A4 (AID 885); further: nearly all actives have a fitted effect of over 65% in size
Method in brief: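 Using 20nM recombinant human CYP3A4 in potassium phosphate (200mM), substrate Luciferin-PPXE at 25uM, luminescent luciferin detection followed a 60-min RT NADPH reaction; data scaled to 57 uM ketoconazole.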

[6] = molecular target: Cytochrome P450 2D6 (Homo sapiens) (UniProt P10635); test: qHTS Assay for Inhibitors and Substrates of Cytochrome P450 2D6 (AID 891); further: potency means the concentration at half of the fitted maximal effect; nearly all actives have a fitted effect of over 60% in size
Method in brief: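 Luminescent read-out of luciferin formed by 5 nM human CYP2D6 demethylating 30 uM Luciferin-ME EGE (Km level) over 60 min at room temperature after NADPH regeneration addition. Data normalized to full inhibition by 1.43 uM quinidine.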

[7] = molecular target: Cytochrome P450 2C9 (Homo sapiens) (UniProt P11712); test: qHTS Assay for Inhibitors and Substrates of Cytochrome P450 2C9 (AID 883); further: potency means the concentration at half of the fitted maximal effect; nearly all actives have a fitted effect of over 60% in size
Method in brief: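 Signal: luciferase luminescence reporting luciferin produced by CYP2C9. Conditions: 10nM enzyme, Luciferin-H 100uM at KM, 25mM KPO4, 37C, 60 min NADPH-driven reaction. Reference: 57uM sulphaphenazole as 100% inhibition.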

[8] = molecular target: Cytochrome P450 2C19 (Homo sapiens) (UniProt P33261); test: qHTS Assay for Inhibitors and Substrates of Cytochrome P450 2C19 (AID 899); further: potency means the concentration at half of the fitted maximal effect; nearly all actives have a fitted effect of over 60% in size
Method in brief: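 Signal comes from luciferase acting on luciferin released by CYP2C19-mediated hydroxylation of Luciferin-H EGE, 10uM (KM). Assay mix: 5nM enzyme, 50mM KPO4; 60 min at 37C with NADPH regeneration. Data normalized against 57uM ketoconazole.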

Cytochrome P450 2C19 (Homo sapiens), sequence (P33261 whole entry, looked up): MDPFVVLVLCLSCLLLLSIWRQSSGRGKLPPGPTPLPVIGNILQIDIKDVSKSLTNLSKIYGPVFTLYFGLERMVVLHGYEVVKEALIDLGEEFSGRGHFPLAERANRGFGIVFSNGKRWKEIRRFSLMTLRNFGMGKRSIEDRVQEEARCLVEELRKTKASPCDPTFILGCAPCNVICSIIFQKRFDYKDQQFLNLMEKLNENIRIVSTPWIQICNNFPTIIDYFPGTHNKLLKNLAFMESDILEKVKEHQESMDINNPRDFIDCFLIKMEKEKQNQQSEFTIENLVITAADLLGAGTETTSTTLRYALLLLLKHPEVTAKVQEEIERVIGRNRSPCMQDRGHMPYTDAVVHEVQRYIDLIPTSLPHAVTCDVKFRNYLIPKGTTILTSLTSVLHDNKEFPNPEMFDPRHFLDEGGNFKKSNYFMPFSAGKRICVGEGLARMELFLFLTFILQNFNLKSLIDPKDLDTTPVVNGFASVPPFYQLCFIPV
Cytochrome P450 2D6 (Homo sapiens), sequence (P10635 whole entry, looked up): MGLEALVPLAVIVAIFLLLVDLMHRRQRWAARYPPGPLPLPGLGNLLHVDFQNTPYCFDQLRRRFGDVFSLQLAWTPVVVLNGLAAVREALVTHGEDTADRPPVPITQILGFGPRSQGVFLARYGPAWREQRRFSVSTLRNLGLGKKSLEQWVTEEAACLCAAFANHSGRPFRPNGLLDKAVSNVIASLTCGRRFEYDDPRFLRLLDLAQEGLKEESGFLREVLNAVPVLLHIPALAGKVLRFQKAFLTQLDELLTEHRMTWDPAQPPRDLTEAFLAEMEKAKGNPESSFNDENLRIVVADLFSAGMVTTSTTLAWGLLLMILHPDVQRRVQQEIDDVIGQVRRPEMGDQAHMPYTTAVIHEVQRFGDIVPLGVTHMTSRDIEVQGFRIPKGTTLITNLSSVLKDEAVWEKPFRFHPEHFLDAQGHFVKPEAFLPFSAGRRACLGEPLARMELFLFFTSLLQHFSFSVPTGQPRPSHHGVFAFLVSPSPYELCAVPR
Cytochrome P450 3A4 (Homo sapiens), sequence (P08684 whole entry, looked up): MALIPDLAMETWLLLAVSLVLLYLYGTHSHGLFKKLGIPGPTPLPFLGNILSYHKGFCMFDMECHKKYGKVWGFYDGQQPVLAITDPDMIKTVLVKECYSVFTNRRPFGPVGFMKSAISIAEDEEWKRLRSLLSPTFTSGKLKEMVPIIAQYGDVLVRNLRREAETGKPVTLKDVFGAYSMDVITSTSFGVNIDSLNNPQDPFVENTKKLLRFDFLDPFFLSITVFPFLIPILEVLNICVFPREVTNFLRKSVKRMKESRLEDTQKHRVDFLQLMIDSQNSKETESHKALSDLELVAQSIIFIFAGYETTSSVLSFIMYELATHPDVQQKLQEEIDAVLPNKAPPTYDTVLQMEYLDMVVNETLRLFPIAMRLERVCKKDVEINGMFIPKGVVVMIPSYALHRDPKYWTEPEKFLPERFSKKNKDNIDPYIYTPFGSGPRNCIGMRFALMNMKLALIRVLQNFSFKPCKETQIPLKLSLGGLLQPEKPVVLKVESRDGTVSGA
Cytochrome P450 1A2 (Homo sapiens), sequence (P05177 whole entry, looked up): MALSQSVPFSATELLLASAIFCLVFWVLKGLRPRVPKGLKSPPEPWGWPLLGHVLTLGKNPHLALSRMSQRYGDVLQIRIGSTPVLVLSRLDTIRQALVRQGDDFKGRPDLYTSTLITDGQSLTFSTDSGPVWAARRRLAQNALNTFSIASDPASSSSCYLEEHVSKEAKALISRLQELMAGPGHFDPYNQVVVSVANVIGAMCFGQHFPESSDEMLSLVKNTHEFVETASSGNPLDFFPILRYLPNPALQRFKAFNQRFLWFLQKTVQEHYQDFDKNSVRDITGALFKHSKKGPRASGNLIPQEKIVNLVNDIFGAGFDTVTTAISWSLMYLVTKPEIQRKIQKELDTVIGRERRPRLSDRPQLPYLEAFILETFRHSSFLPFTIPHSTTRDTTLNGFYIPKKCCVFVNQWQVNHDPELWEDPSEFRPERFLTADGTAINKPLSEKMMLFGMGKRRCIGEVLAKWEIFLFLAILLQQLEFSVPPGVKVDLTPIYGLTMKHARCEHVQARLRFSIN
3',5'-cyclic-AMP phosphodiesterase 4B (Homo sapiens), sequence (Q07343 whole entry, looked up): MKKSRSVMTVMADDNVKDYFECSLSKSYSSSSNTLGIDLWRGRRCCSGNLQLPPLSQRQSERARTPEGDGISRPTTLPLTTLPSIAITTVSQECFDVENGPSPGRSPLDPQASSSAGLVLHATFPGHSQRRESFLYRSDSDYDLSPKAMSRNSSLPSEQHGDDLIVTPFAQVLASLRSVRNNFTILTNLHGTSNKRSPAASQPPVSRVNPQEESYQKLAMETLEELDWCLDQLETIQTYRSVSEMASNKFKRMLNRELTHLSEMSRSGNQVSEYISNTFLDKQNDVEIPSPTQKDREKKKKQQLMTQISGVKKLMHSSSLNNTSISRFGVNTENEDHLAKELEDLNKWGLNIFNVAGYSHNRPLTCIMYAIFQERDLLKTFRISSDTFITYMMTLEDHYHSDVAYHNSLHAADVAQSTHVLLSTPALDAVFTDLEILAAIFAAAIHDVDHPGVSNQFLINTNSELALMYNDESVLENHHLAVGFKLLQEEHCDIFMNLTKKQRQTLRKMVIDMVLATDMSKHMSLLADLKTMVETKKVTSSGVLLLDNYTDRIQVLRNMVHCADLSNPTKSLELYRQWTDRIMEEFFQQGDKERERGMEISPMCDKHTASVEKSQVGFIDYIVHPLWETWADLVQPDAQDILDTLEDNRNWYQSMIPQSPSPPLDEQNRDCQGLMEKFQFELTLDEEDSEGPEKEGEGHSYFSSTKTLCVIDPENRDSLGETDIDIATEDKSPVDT
Cytochrome P450 2C9 (Homo sapiens), sequence (P11712 whole entry, looked up): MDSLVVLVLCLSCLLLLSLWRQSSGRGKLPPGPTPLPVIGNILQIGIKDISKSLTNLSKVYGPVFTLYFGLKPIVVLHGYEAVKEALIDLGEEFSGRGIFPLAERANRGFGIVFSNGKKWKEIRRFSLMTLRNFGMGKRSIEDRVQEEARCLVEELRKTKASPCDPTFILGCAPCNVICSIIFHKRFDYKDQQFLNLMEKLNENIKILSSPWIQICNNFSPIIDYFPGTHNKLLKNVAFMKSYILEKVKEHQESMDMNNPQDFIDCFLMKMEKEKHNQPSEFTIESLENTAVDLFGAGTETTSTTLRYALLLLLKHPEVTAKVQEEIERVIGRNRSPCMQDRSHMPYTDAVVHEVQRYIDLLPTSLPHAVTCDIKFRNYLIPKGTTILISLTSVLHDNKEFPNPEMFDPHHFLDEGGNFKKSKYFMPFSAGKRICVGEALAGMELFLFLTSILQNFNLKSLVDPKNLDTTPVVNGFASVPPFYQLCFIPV

Structure (SMILES) | Potency [1] | Potency [2] | Potency [3] | Potency [4] | Potency [5] | Potency [6] | Potency [7] | Potency [8]
CC1(C)C(=O)C(c2ccccc2)=C2CN3C(=O)N(CCc4ccccc4)C(=O)C3(Cc3ccc(F)cc3)C=C21 (stereo not drawn) | 15.8 µM (active) | inactive | inactive | 3.16 µM (active) | inactive | – | – | –
C[C@@H](C(=O)NCc1ccccn1)[C@H]1C[C@]1(C)[C@H](NC(=O)OCc1ccccc1)c1ccccc1 | 25.1 µM (active) | inactive | inactive | 5.01 µM (active) | inactive | 12.6 µM (active) | – | –
C=C1C(=O)C=C2CN(C(=O)c3ccccc3)[C@@](Cc3ccc(OC)cc3)(C(=O)OC)[C@@H]12 | 15.8 µM (active) | inactive | 1.58 µM (active) | 1.58 µM (active) | inactive | – | – | –
COC(=O)[C@@]1(Cc2ccc(F)cc2)[C@@H]2[C@@H](CC(=O)[C@H]2CC(=O)C(=O)N2CCCC2)CN1C(=O)c1ccccc1 | inactive | inactive | inactive | 1.58 µM (active) | inactive | – | – | –
COC(=O)[C@H]1C[C@@H]1[C@H](NC(=O)c1cc(C)nn1C)c1ccccc1 | 20 µM (active) | inactive | inactive | 6.31 µM (active) | inactive | – | – | –
COC(=O)[C@@H]1C[C@H]1[C@@H](NC(=O)OCc1ccccc1)c1ccccc1 | 0.2 µM (active) | inactive | inactive | – | – | – | 20 µM (active) | 2.51 µM (active)
CCCCCC1=C2CNC(CC(C)C)(C(=O)OC)C=C2C(C)C1=O (stereo not drawn) | 25.1 µM (active) | inactive | inactive | – | inactive | 5.01 µM (active) | 3.16 µM (active) | –
COC(=O)[C@@]1(Cc2ccc(F)cc2)[C@H]2c3cc(C(=O)N(C)C)n(Cc4ccc(C(F)(F)F)nc4)c3C[C@H]2CN1C(=O)c1ccccc1 | inactive | inactive | inactive | 1.26 µM (active) | inactive | – | – | –
COC(=O)C1(Cc2ccccc2)C2c3cc(C(=O)N4CCCC4)n(Cc4ccc(OC(F)(F)F)cc4)c3CC2CN1C(=O)c1ccccc1 (stereo not drawn) | inactive | inactive | inactive | 3.16 µM (active) | inactive | – | – | –
COC(=O)[C@H]1C[C@@H]1[C@H](NC(=O)c1cc(C)on1)c1ccccc1 | 15.8 µM (active) | inactive | inactive | – | inactive | – | – | –
COC(=O)[C@@]1(Cc2ccc(OC)cc2)[C@H]2c3cc(C(=O)N4CCCC4)n(Cc4ccc(Cl)c(C(F)(F)F)c4)c3C[C@H]2CN1C(=O)c1ccccc1 | 12.6 µM (active) | inactive | inactive | – | inactive | – | – | –
CCCC[C@@H]1C[C@H]1C(NC(=O)c1cccnc1)c1ccc(Cl)cc1 (stereo partly drawn) | 7.94 µM (active) | inactive | inactive | 0.0794 µM (active) | inactive | – | – | 2 µM (active)
Cc1cc(C(=O)N[C@H](c2ccccc2)[C@@]2(C)C[C@@H]2[C@@H](C)C(=O)Nc2ccc3ccccc3c2)n(C)n1 | 20 µM (active) | inactive | inactive | 0.794 µM (active) | inactive | 0.0398 µM (active) | – | –
COC(=O)[C@@H]1C[C@H]1[C@@H](NC(=O)c1cc(C)nn1C)c1ccccc1 | 15.8 µM (active) | inactive | inactive | – | inactive | – | – | –
CC[C@H]1C2=C3C(CC[C@H]4C(OCc5ccc(F)cc5C(F)(F)F)OC[C@](C)([C@@H]34)N(C(=O)OC(C)(C)C)C2)C(COC)C1COC (stereo partly drawn) | inactive | inactive | inactive | – | inactive | – | – | –
C[C@H](CO)NC(=O)[C@@H]1C[C@H]1[C@@H](NP(=O)(c1ccccc1)c1ccccc1)c1ccccc1 | inactive | inactive | inactive | – | inactive | – | – | –
CCCC1(C(=O)OC)C=C2C(=C(C(C)C)C(=O)C2C)CN1 (stereo not drawn) | inactive | inactive | inactive | – | inactive | – | – | –
COC(=O)[C@@]1(Cc2ccc(F)cc2)[C@H]2c3cc(C(=O)N4CCCC4)n(Cc4ccc(C)o4)c3C[C@H]2CN1C(=O)c1ccccc1 | 10 µM (active) | inactive | inactive | 3.16 µM (active) | inactive | – | – | 5.01 µM (active)
COC(=O)[C@@H]1C[C@H]1[C@@H](NC(=O)c1cnccn1)c1ccccc1 | 12.6 µM (active) | inactive | inactive | – | inactive | – | – | –
COC(=O)C1(CC(C)C)C=C2C(=C(C(C)C)C(=O)C2C)CN1 (stereo not drawn) | 15.8 µM (active) | inactive | inactive | – | inactive | – | – | –
CCCCCC1=C2CNC(C)(C(=O)OC)C=C2C(C)C1=O (stereo not drawn) | 25.1 µM (active) | inactive | inactive | – | inactive | – | – | –
C#CCCCC(=S)Nc1ccccc1 | 12.6 µM (active) | inactive | inactive | – | inactive | – | – | –
CC(C)c1cccc2nc3c(c([Si](C)(C)C)c12)Cn1c-3cccc1=O | 15.8 µM (active) | inactive | inactive | – | inactive | – | – | –
COC(=O)C1(CC(C)C)C=C2C(=C(c3ccccc3)C(=O)C2C)CN1 (stereo not drawn) | 15.8 µM (active) | inactive | inactive | – | inactive | – | – | –
